Reference: PubChem BioAssay AID602244 (Sanford-Burnham Center for Chemical Genomics, 2012)
The campaign covered roughly 360,000 compounds. About 1,300 (0.36%) were called active. Only a selection was taken, and actives are over-represented in it overall. Values without a mark were called inactive. Cut-off read from the data, not from the text of the source: active = inhibition above about 34% (passing the limit was not always enough); inactive = the rest.

The compounds below were run against C-X-C chemokine receptor type 6 (Homo sapiens) (UniProt O00574) (assay: blockade of CXCL16-induced CXCR6 beta-arrestin recruitment – cell-based, luminescence, CHO-K1 PathHunter, 1536-well, primary screen (AID 602244;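 note: antagonist mode with CXCL16 agonist at 10 nM final; 0% = 10 nM CXCL16 with DMSO and 100% = unstimulated wells without agonist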)). Details: at 20 µM, active compounds read high.
Sequence of C-X-C chemokine receptor type 6 (Homo sapiens) (O00574 whole entry, looked up): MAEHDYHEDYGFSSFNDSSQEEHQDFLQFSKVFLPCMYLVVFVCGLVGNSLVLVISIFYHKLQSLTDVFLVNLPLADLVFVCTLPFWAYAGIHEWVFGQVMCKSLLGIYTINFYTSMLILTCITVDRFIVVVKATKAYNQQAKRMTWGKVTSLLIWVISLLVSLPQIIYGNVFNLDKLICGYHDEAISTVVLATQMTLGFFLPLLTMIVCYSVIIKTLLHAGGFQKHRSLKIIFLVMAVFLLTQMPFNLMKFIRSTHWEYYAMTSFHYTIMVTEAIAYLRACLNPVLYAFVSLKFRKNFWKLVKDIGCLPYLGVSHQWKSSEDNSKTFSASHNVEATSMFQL
`Nc1nnc(C2CCCC2)s1` showed an inhibition of -3.7%.
`O=[N+]([O-])c1ccccc1N/N=C1\CCc2ccccc21` gave an inhibition of 2.8%.
For `O=c1ccc2c(-c3ccccc3S(=O)(=O)O)c3ccc(O)c(O)c3oc-2c1O`, the inhibition was 47.9% (active).
`CCc1nc2c(OCCOc3ccccc3)cccn2c1N(C)C(=O)c1ccccc1F` was tested, and the inhibition was 4.8%.
`Cc1ccc(/C=N/NC(=O)C(NC(=O)c2ccccc2)c2n[nH]c(=O)c3ccccc23)cc1` (stereo not drawn) showed an inhibition of -2.3%.
Compound `COc1ccc(C[C@H]2CN3C(=NC[C@H]3C)N2CCNC(=O)CCC2CCCCC2)cc1` has an inhibition of 5.3%.
In the case of `CCCNC(=O)C1(C)CCCN(C(=O)c2oc3ccccc3c2C)C1` (stereo not drawn), the inhibition is reported as 6.5%.
With `CC(C)(C)C1CCC(=NNC(=O)c2ccc(Br)o2)CC1` (stereo not drawn) the inhibition was -5%.
In the case of `Cc1ccc(NC(=O)CN(C)C(=O)COC(=O)c2nccnc2N)cc1`, the inhibition is reported as -1.8%.
Compound `CC(=O)Nc1cc(-c2ccc(N3CCN(C)CC3)cc2)cn2c(-c3cccc(C(=O)N(C)C)c3)cnc12` has an inhibition of -6.6%.
`O=C1c2ccccc2NC(c2ccccc2O)N1NS(=O)(=O)c1ccccc1` (stereo not drawn) gave an inhibition of -0.7%.
With `COC(=O)/C=C\C(=O)Nc1cccc([N+](=O)[O-])c1` the inhibition was 74.8% (active).
In the case of `CC[C@@H]1Cc2cc(O)ccc2C2=C1c1ccc(O)cc1C[C@H]2CC`, the inhibition is reported as -3.2%.
`Cc1ccc([C@H]2N[C@]3(CCCN(Cc4ccccc4)C3=O)[C@H]3C(=O)N(Cc4ccccc4)C(=O)[C@@H]23)cc1` gave an inhibition of 3.3%.
In the case of `Cc1ccc(-c2nn(-c3ccc(F)cc3)cc2C(=O)NCC(c2cccs2)N2CCOCC2)cc1` (stereo not drawn), the inhibition is reported as 15.5%.
For `O=C(NCCc1ccccc1)c1ccc(NC2=NC3CS(=O)(=O)CC3S2)cc1` (stereo not drawn), the inhibition was 0%.
`O=[N+]([O-])c1ccc(N=NNc2ccc([N+](=O)[O-])cc2)cc1` was tested, and the inhibition was 39.7% (active).
Work on `O=C(CNc1ccccc1N1CCCC1=O)Nc1cc(Cl)ccc1-n1cncn1` yielded an inhibition of -1%.
For `OCC1OC(n2cnc3c(N4CCCC4)ncnc32)C(O)C1O` (stereo not drawn), the inhibition was -4.2%.
`Nc1nc(Nc2ccccc2F)nc(NC2CCCCC2)c1[N+](=O)[O-]` was tested, and the inhibition was -0.8%.
In the case of `CCCCN(CCCC)C(=O)CCS(=O)(=O)c1ccc2c(c1)n(C)c(=O)c(=O)n2C`, the inhibition is reported as -7.5%.
In the case of `COc1ccc(NC(=O)C2Cc3c(-c4ccc5c(c4)OCO5)ccnc3O2)cn1` (stereo not drawn), the inhibition is reported as -3.9%.
Compound `Cc1ccc(-c2noc(CCC(=O)Nc3ccccc3N3CCN(C)CC3)n2)cc1` has an inhibition of 6%.
For `Cc1cccc(-n2c(O)c(C=Nc3ccccc3N)c(=O)[nH]c2=O)c1`, the inhibition was 108% (active).
With `CSCCC(NC(=O)COc1ccccc1)C(=O)OCc1ccc(Cl)cc1` (stereo not drawn) the inhibition was 2.7%.
Compound `C/C(=N\NC(=S)NCc1ccccc1)C1CCCCC1` has an inhibition of 21.2%.
`CCn1cc(C(=O)N2CC=C(c3ccccc3)CC2)c(=O)c2ccc(C)nc21` showed an inhibition of -18.1%.
Compound `Nc1nc2c(ncn2[C@@H]2O[C@H](CNCc3ccc(OCCCN4CCOCC4)cc3)[C@@H](O)[C@H]2O)c(=O)[nH]1` has an inhibition of -4.2%.
In the case of `C=CCOc1ccc(Cl)cc1CNCCCN1CCOCC1`, the inhibition is reported as -3%.
For `CC1=C/C(=N\OS(=O)(=O)c2ccccc2)C=CC1=O`, the inhibition was 62% (active).
Work on `COc1ccc(C(C)(NC(C)=O)c2nc(-c3ccc(S(C)(=O)=O)cc3)cs2)cc1` (stereo not drawn) yielded an inhibition of 1.5%.
Work on `CCCCN(C)CCNC(=O)CSCc1ccc(C)cc1` yielded an inhibition of 2.3%.
Work on `COc1cc(NC(=O)Nc2ccc(C)cc2)cc([N+](=O)[O-])c1` yielded an inhibition of 2.8%.
With `COc1ccc(C2NC(=O)C(=O)/C2=C(\O)c2ccc(Cl)cc2)cc1OC` (stereo not drawn) the inhibition was 0.4%.
Work on `CSCCC(NC(=O)COc1ccccc1)C(=O)OCCOc1ccc(Br)cc1` (stereo not drawn) yielded an inhibition of 2.8%.
In the case of `C/C(=N\NC(=O)Cc1ccc(Cl)cc1)c1ccccn1`, the inhibition is reported as 88.7% (active).
`C[C@H]1CN([C@@H](C)CO)C(=O)c2cc(C3=CCCCC3)cnc2O[C@@H]1CN(C)C(=O)Cc1ccccc1` gave an inhibition of -0.7%.
`CCCNC(=O)c1onc(CSc2ccc(F)cc2)c1C(=O)NC(C)C` showed an inhibition of 2.3%.
With `O=S(N1CCCCCC1)C12CC3CC(CC(C3)C1)C2` (stereo not drawn) the inhibition was -6.4%.
`O=C(Cn1ncc2c3ccccc3n(Cc3ccccc3)c2c1=O)NCCCN1CCOCC1` was tested, and the inhibition was 8.7%.
Work on `Cc1ccc(CCCOC(=O)C[N+]2(C)CCCCC2)cc1` yielded an inhibition of -4.5%.
`COCCNc1nc(-c2ccccc2)nc2c1oc1ccccc12` was tested, and the inhibition was -2.7%.
With `CN(CCCC(=O)Nc1nccs1)S(=O)(=O)c1ccc(Cl)cc1` the inhibition was 0.8%.
With `CC1(C(=O)NCCc2c[nH]c3ccccc23)C=CC2(CCCCC2)N1C(=O)c1ccccc1` (stereo not drawn) the inhibition was -1.9%.
In the case of `COc1cccc(NC(=O)Cn2c3ccc(F)cc3c3nc4n(c(=O)c32)CCS4)c1`, the inhibition is reported as 4.8%.
`Cc1ccc(C23CC4CC(CC(C(=O)NCC(=O)O)(C4)C2)C3)cc1` was tested, and the inhibition was 1.5%.
For `O=C(COc1nsnc1N1CCOCC1)Nc1ccccc1Cl`, the inhibition was -3.6%.
With `Cc1c(C(=O)NCCN(C)C)oc2ccc(S(=O)(=O)N3CCCC3)cc12` the inhibition was 65.9% (active).
With `CN(CCc1ccccc1)C(=O)c1cccc(NC(=O)Cc2ccc([N+](=O)[O-])cc2)c1` the inhibition was -6.9%.
With `O=C1/C(=C\c2ccc([N+](=O)[O-])cc2)CS(=O)(=O)C/C1=C/c1ccc([N+](=O)[O-])cc1` the inhibition was 96.9% (active).
In the case of `COc1ccc(NC(=O)/C(Cl)=C(/Cl)S(=O)Cc2ccc(C)cc2)cn1` (stereo not drawn), the inhibition is reported as 94.9% (active).
Work on `O=C(c1ccc(Cl)c(S(=O)(=O)N2CCCCCC2)c1)N1CCN(c2ccc(O)cc2)CC1` yielded an inhibition of -20.6%.
Compound `O=C1CCC(=O)N1CCC(=O)N(C(=O)NC1CCCCC1)C1CCCCC1` has an inhibition of 0%.
Compound `Cc1c(NC(=O)C(C)Oc2cccc(Cl)c2)c(=O)n(-c2ccccc2)n1C` (stereo not drawn) has an inhibition of -5%.
Compound `O=C(c1ccncc1)N1CCN(S(=O)(=O)c2cc(C(F)(F)F)cc(C(F)(F)F)c2)CC1` has an inhibition of -2.1%.
Work on `Cc1cccc(NC(=O)C2CCN(S(=O)(=O)c3cccc4cccnc34)CC2)c1` yielded an inhibition of 9.3%.
In the case of `O=C1Nc2ccc(Br)cc2/C1=N/N=C/C1=C(N2CCOCC2)C(=C\c2ccccc2)/CC1`, the inhibition is reported as 41.2% (active).
`CC1(C)OC(=O)C2=C(C[C@@H](C3CCCCC3)O[C@@H]2c2ccc(Cl)cc2)O1` showed an inhibition of 8.1%.
Work on `NC(=O)C1=C[C@@H](c2ccc3c(c2)OCO3)C[C@@H](OCCCCO)O1` yielded an inhibition of 1.5%.
With `Cc1ccc(N=Cc2c(O)n(-c3nccs3)c(=O)c3ccccc23)c(C)c1` the inhibition was 4.8%.
`CC(=O)N1Cc2ccccc2CC1C(=O)O` (stereo not drawn) showed an inhibition of 8%.
`O=C(NN1CCOCC1)c1cccc(F)c1` gave an inhibition of 0.7%.
For `CC1Cn2c(nnc2-c2cccs2)S1` (stereo not drawn), the inhibition was -1.1%.
